Compound activity deposited in PubChem BioAssay by several laboratories.
Phagocytosis inh – inhibitors of macrophage phagocytosis, primary screen, imaging, J774A.1 cells, IgG beads; inhibition, % at 5 µM; hit rate 0.07% among 110,000; AID 1029, 2008; J774A.1 macrophage IgG-bead phagocytosis;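 active = inhibition above the mean of the plate negative controls plus 5 SD, cut at about 13% in these data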;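 also: phagocytic index as fraction of beads internalized from green versus red external bead signal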
S1P2 agonist – S1P2 receptor agonists, primary screen, cell-based; Sphingosine 1-phosphate receptor 2 (Homo sapiens), O95136; S1P2-expressing cell line, agonist reporter read-out; activation, % at 4.5 µM; hit rate 0.46% among 97,000; AID 729, 2007; in the data active = activation above about 16%
GALR2 ag – GALR2 receptor agonists, primary screen, cell-based | Galanin receptor type 2 (Homo sapiens), O43603 | GALR2-expressing cells, agonist activation read-out | activation, % (concentration not given with the values) | hit rate 0.48% among 140,000 | AID 803, 2007; in the data active = activation above about 5%, passing the limit was not always enough
Target sequence (O43603 whole entry, looked up): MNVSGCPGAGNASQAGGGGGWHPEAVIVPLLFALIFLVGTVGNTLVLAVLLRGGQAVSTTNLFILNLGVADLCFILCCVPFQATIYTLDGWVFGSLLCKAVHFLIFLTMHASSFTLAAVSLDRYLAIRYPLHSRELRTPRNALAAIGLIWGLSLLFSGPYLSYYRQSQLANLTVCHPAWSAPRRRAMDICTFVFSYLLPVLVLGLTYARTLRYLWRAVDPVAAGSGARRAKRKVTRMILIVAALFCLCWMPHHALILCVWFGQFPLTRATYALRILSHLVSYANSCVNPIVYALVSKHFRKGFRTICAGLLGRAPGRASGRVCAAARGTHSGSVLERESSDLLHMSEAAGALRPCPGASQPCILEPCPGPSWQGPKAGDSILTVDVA
GALR2 antag – GALR2 antagonists in receptor-expressing cells, primary screen; inhibition, % at 4 µM; Galanin receptor type 2 (Homo sapiens), O43603; hit rate 0.39% among 140,000; antagonist mode; in the data active = inhibition above about 27%;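 also: cells stimulated with galanin 1-16 at roughly its EC80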
S1P2 blocker – human S1P2 receptor antagonists, primary screen, cell-based | inhibition, % at 5 µM | cell-based S1P2 antagonist assay, inhibition at 5 uM | hit rate 0.21% among 97,000; in the data active = inhibition above about 45%;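 also: CRE beta-lactamase reporter cells expressing human S1P2 stimulated with S1P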
Of the large screens only hits and unclear results are named; the others gave an inactive call. Shown are actives, neighbours in structure and some others; about 1.3% of the full set was active somewhere.

CCOC(=O)C1=C(C(F)(F)F)Nc2ncnn2C1c1cc(OC)ccc1OC (stereo not given)	none (no result: S1P2 agonist, S1P2 blocker)
Cc1cc(C)n(-c2nc(NCCCO)c3c4c(sc3n2)CCCC4)n1	GALR2 ag 36
COc1ccc(/C=C/C(=O)c2cc(F)ccc2OC(=O)c2ccccc2)cc1OC	GALR2 ag 5.5 (no result: Phagocytosis inh)
CCC(=O)NNc1ncnc2ccccc12	none (no result: S1P2 agonist, S1P2 blocker)
Cc1ccccc1NC1=CC(=O)CC(C)(C)C1	none (no result: Phagocytosis inh)
CCCCS(=O)(=O)/C=C\C=C/S(=O)(=O)CCCC	GALR2 antag 104, S1P2 blocker 97
COc1ccc(Cn2c(-c3ccc(C)cc3)nc3c(c(=O)c4ccccc4n3C)c2=O)cc1	GALR2 ag 5.1 (no result: S1P2 agonist, S1P2 blocker)
c1ccc(CN2CCN(C3=Nc4cccc5cccc3c45)CC2)cc1	none (no result: Phagocytosis inh)
COc1ccc(OC)c(C(=O)c2ccc(C(=O)Nc3cccc4ccccc34)cc2)c1	none (no result: S1P2 agonist, S1P2 blocker)
c1csc(C2=Nn3c(nnc3-c3ccncc3)SC2)c1	S1P2 blocker 49 (no result: Phagocytosis inh)
O=C(/C=C/c1ccc(Cl)c([N+](=O)[O-])c1)Nc1cccc(NC(=O)c2ccco2)c1	none (no result: S1P2 agonist, S1P2 blocker)
Cc1cc(Nc2ccc(Cl)cc2)nc(NCc2ccccc2)n1	none (no result: S1P2 agonist, S1P2 blocker)
N/C(=N\OC(=O)Cc1cccs1)c1ccc([N+](=O)[O-])cc1	none (no result: Phagocytosis inh, S1P2 agonist, S1P2 blocker)
Cc1cc(N2CCN(c3nc4ccccc4s3)CC2)n2ncnc2n1	S1P2 blocker 51 (no result: Phagocytosis inh)
COC(=O)C1=C(C(=O)OC)C2(OC1c1ccccc1C)C(=O)c1ccccc1C2=O (stereo not given)	none (no result: Phagocytosis inh)
COc1cc2c(cc1OC)-c1cc(OCc3cccnc3)nc(=O)n1CC2	S1P2 agonist 23
O=C1C2C(C(=O)N1/N=C/c1cccc([N+](=O)[O-])c1)C1C=CC2C12CC2 (stereo not given)	none (no result: S1P2 agonist, S1P2 blocker)
CCCCS(=O)(=O)/C=C\C1C2C=CC(C2)C1S(=O)(=O)CCCC (stereo not given)	none
Cc1cc(C)n(-c2nc(NCC(C)O)c3c4c(sc3n2)CCCC4)n1 (stereo not given)	GALR2 ag 8.8
COc1cccc(-c2nc(CS(=O)(=O)c3ccccc3)no2)c1	none
Cc1cccc2sc(NNC(=O)c3ccc(S(=O)(=O)N4CCCC(C)C4)cc3)nc12 (stereo not given)	GALR2 ag 5.2 (no result: Phagocytosis inh, S1P2 agonist, S1P2 blocker)
CCOc1cccc(Nc2cc3n(c(=O)n2)CCc2cc(OC)c(OC)cc2-3)c1	S1P2 agonist 29
NC(=O)c1nn(-c2ccccc2)nc1NC(=O)Cn1nnc(-c2ccccc2)n1	GALR2 ag 5.2 (no result: S1P2 agonist, S1P2 blocker)
COc1cc2c(cc1OC)-c1cc(N3CCCc4ccccc43)nc(=O)n1CC2	S1P2 agonist 41
C=C1C(=O)[C@@]23[C@H](O)C[C@@H]4C(C)(C)CC[C@H](O)[C@]4(C)[C@@H]2C[C@H](O)[C@@H]1[C@H]3O	none (no result: Phagocytosis inh, S1P2 agonist, S1P2 blocker)
COc1cc2c(cc1OC)-c1cc(Nc3ccc4c(c3)OCCO4)nc(=O)n1CC2	S1P2 agonist 20
COc1ccc(S(=O)(=O)NCC(c2cccnc2)N2CCN(c3ccccc3OC)CC2)cc1C (stereo not given)	none (no result: Phagocytosis inh)
COc1cc2c(cc1OC)C(c1ccc(-c3ccc(Cl)cc3Cl)o1)=NCC2	S1P2 agonist 34 (no result: Phagocytosis inh)
CS(=O)(=O)c1nc(-c2ccccc2)cc(C(F)(F)F)n1	GALR2 antag 54 (no result: Phagocytosis inh, S1P2 agonist, S1P2 blocker)
COc1cc2c(cc1OC)-c1cc(N3CCCCCC3)nc(=O)n1CC2	S1P2 agonist 36
Cc1cc(C(=O)O)ccc1-n1c(C)ccc1C	S1P2 agonist 25 (no result: Phagocytosis inh)
Cc1cc(C)n(-c2nc(NCCO)c3c4c(sc3n2)CCCC4)n1	GALR2 ag 8.1
COc1cccc(C2C3=C(CCCC3=O)Nc3nc(-c4cc(OC)c(OC)c(OC)c4)nn32)c1 (stereo not given)	S1P2 agonist 17
COc1cc2c(cc1OC)C(c1ccc(-c3ccccc3Cl)o1)=NCC2	S1P2 agonist 37
O=C(/C=C/c1ccccc1Cl)NCc1cccs1	none (no result: S1P2 agonist, S1P2 blocker)
CCc1ccc(NC(=O)C2C3/C=C\CCCCC32)cc1 (stereo not given)	none (no result: S1P2 agonist, S1P2 blocker)
CCN(CC)C(c1ccc(C)cc1)c1nnnn1C1CCCCC1 (stereo not given)	none
CCc1cc2c(CN3CCN(CC)CC3)cc(=O)oc2cc1O	GALR2 ag 4.9
Cc1cc(Nc2cccc(F)c2)nc(NCc2ccccc2)n1	none (no result: S1P2 agonist, S1P2 blocker)
COc1cc2c(cc1OC)-c1cc(NC3CCCCCC3)nc(=O)n1CC2	S1P2 agonist 42
COc1cccc(Nc2nc(-c3ccc4c(c3)OCCO4)cs2)c1	S1P2 agonist 41
CCOC(=O)c1sc2nccc(N(C)C)c2c1N=CNOCc1c(F)cccc1Cl	S1P2 agonist 33
CCOc1ccc2cc(/C=C/C(=O)c3ccco3)c(Cl)nc2c1	GALR2 antag 32
N#CCSc1nnc(-c2ccccc2)c(-c2ccccc2)n1	S1P2 agonist 16
Cc1cc(C(=O)COC(=O)c2ccccc2O)c(C)n1Cc1cccs1	none
Cc1ccc(-c2nc(CSCC(=O)NCCN3CCN(Cc4ccccc4)CC3)c(C)o2)cc1	S1P2 blocker 47
COc1ccc(NC(=O)CSc2ccc3ccccc3c2)cc1S(=O)(=O)N1CCCCC1	none (no result: S1P2 agonist, S1P2 blocker)
O=C(N/N=C/c1cn(-c2ccccc2)nc1-c1cccs1)c1ccccc1F	none (no result: S1P2 agonist, S1P2 blocker)
Nc1nc(SCc2ccc([N+](=O)[O-])cc2)nc2nc3c(cc12)CCCC3	GALR2 ag 5.1 (no result: S1P2 agonist, S1P2 blocker)
O=C(O)C1CSC(c2ccccc2Cl)N1C(=O)c1ccc(Cl)cc1 (stereo not given)	none (no result: S1P2 agonist, S1P2 blocker)
CCCCNc1cc(C)nc(NCc2ccccc2)n1	S1P2 blocker 57
Oc1cccc2ccc[n+](CC(O)Cn3c4ccccc4c4ccccc43)c12 (stereo not given)	none (no result: S1P2 agonist, S1P2 blocker)
CC(=O)c1c(C)[nH]c(C(=O)OCC(=O)Nc2cc(Cl)ccc2[N+](=O)[O-])c1C	none (no result: S1P2 agonist, S1P2 blocker)
Cc1cccc(C2=NC(C(F)(F)F)(C(F)(F)F)c3c(n(-c4ccc(F)cc4)c(=O)[nH]c3=O)N2)c1	none (no result: S1P2 agonist, S1P2 blocker)
COc1ccccc1NS(=O)(=O)c1cc([N+](=O)[O-])ccc1N/N=C/c1c[nH]c2ccccc12	S1P2 blocker 62
CCCCn1nc(NC(=O)c2cccs2)c2cc3cc(OC)ccc3nc21	GALR2 ag 6.8
CN(C)c1ccc(/C=N/NC(=O)CN(c2ccccc2Cl)S(C)(=O)=O)cc1Br	S1P2 agonist 17 (no result: Phagocytosis inh)
COc1ccccc1C1CN(c2ccc(F)cc2F)N=C1c1cccs1 (stereo not given)	S1P2 agonist 17, GALR2 ag 37
Cc1ccc(C)c(NC(=S)N2CCN(CCO)CC2)c1	none (no result: S1P2 agonist, S1P2 blocker)
Cc1ccc(NCc2nc3ccccc3n2CCOc2ccccc2)cc1	none (no result: S1P2 agonist, S1P2 blocker)
O=C1Nc2ccccc2/C1=C\c1cccn1-c1ccc(OC(F)(F)F)cc1	none
CCCCn1c(SCc2nc(N)nc(N3CCCCC3)n2)nc2c1c(=O)n(C)c(=O)n2C	none (no result: S1P2 agonist, S1P2 blocker)
Cc1ccc(S(=O)(=O)Nc2cc(-c3nn(C)c(=O)c4ccccc34)ccc2N2CCOCC2)cc1	S1P2 agonist 17
Cc1ccc2c(c1)C(=O)c1ccccc1CS2=O (stereo not given)	none (no result: S1P2 agonist, S1P2 blocker)
